# Measurements published in article PMC11006913.
# How the values were obtained:
# Assay in all cases: PBM; 200 nM protein, PBS
# Settings in all cases: dsDNA, one strand shown
# HESX1 [1] = target: HESX1 (Homo sapiens, UniProt Q9UBX0 95-180, R165K)
# HOXB4 [2] = target: HOXB4 (Homo sapiens, UniProt P17483 148-234)
# SHOX [3] = target: SHOX (Homo sapiens, UniProt O15266 103-189)
# HESX1 [4] = target: HESX1 (Homo sapiens, UniProt Q9UBX0 95-180)
# HOXB4 [5] = target: HOXB4 (Homo sapiens, UniProt P17483 148-234, V174I)
# HOXB4 (Homo sapiens, UniProt P17483 148-234, V174I), sequence (P17483 148-234 V174I): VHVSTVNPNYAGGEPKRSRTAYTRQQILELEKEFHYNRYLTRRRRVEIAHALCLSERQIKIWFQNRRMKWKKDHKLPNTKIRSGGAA
# ALX1 [6] = target: ALX1 (Homo sapiens, UniProt Q15699 118-204, L144V)
# ALX1 (Homo sapiens, UniProt Q15699 118-204, L144V), sequence (Q15699 118-204 L144V): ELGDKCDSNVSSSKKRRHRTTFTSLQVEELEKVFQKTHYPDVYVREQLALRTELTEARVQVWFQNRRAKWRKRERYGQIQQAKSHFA
# ALX3 [7] = target: ALX3 (Homo sapiens, UniProt O95076 139-225, N203Q)
# ALX3 (Homo sapiens, UniProt O95076 139-225, N203Q), sequence (O95076 139-225 N203Q): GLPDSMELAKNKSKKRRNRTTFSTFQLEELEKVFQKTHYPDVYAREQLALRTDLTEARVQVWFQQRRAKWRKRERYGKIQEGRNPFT
# SHOX [8] = target: SHOX (Homo sapiens, UniProt O15266 103-189, R173C)
# SHOX (Homo sapiens, UniProt O15266 103-189, R173C), sequence (O15266 103-189 R173C): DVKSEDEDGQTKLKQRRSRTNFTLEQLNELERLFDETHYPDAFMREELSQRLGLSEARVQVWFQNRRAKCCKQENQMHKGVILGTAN
# ALX1 [9] = target: ALX1 (Homo sapiens, UniProt Q15699 118-204, L144R)
# ALX1 (Homo sapiens, UniProt Q15699 118-204, L144R), sequence (Q15699 118-204 L144R): as the sequence (Q15699 118-204 L144V) above, with V27R counted along it
# ALX3 [10] = target: ALX3 (Homo sapiens, UniProt O95076 139-225)
# ALX3 (Homo sapiens, UniProt O95076 139-225), sequence (O95076 139-225): as the sequence (O95076 139-225 N203Q) above, with Q65N counted along it
# PROP1 [11] = target: PROP1 (Homo sapiens, UniProt O75360 56-141)
# PROP1 (Homo sapiens, UniProt O75360 56-141), sequence (O75360 56-141): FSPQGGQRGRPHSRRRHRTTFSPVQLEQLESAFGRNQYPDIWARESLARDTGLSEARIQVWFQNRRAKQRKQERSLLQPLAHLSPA
# HESX1 [12] = target: HESX1 (Homo sapiens, UniProt Q9UBX0 95-180, R109Q)
# HESX1 (Homo sapiens, UniProt Q9UBX0 95-180, R109Q), sequence (Q9UBX0 95-180 R109Q): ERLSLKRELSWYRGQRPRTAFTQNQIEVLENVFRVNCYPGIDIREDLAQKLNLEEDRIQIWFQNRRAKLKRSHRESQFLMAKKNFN
# PROP1 [13] = target: PROP1 (Homo sapiens, UniProt O75360 56-141, R99H)
# PROP1 (Homo sapiens, UniProt O75360 56-141, R99H), sequence (O75360 56-141 R99H): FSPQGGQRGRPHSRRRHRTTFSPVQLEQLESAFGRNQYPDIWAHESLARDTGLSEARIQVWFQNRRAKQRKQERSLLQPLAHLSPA
# ALX3 [14] = target: ALX3 (Homo sapiens, UniProt O95076 139-225, L168Q)
# ALX3 (Homo sapiens, UniProt O95076 139-225, L168Q), sequence (O95076 139-225 L168Q): as the sequence (O95076 139-225 N203Q) above, with L30Q, Q65N counted along it
# HESX1 [15] = target: HESX1 (Homo sapiens, UniProt Q9UBX0 95-180, P111T)
# HESX1 (Homo sapiens, UniProt Q9UBX0 95-180, P111T), sequence (Q9UBX0 95-180 P111T): as the sequence (Q9UBX0 95-180 R109Q) above, with Q15R, P17T counted along it
# ALX3 [16] = target: ALX3 (Homo sapiens, UniProt O95076 139-225, L168V)
# ALX3 (Homo sapiens, UniProt O95076 139-225, L168V), sequence (O95076 139-225 L168V): as the sequence (O95076 139-225 N203Q) above, with L30V, Q65N counted along it
# PROP1 [17] = target: PROP1 (Homo sapiens, UniProt O75360 56-141, F88S)
# PROP1 (Homo sapiens, UniProt O75360 56-141, F88S), sequence (O75360 56-141 F88S): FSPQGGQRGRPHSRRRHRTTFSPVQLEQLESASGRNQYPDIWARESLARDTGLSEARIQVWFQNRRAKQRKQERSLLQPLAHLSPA
# HESX1 [18] = target: HESX1 (Homo sapiens, UniProt Q9UBX0 95-180, F115L)
# HESX1 (Homo sapiens, UniProt Q9UBX0 95-180, F115L), sequence (Q9UBX0 95-180 F115L): as the sequence (Q9UBX0 95-180 R109Q) above, with Q15R, F21L counted along it
# ALX1 [19] = target: ALX1 (Homo sapiens, UniProt Q15699 118-204)
# ALX1 (Homo sapiens, UniProt Q15699 118-204), sequence (Q15699 118-204): as the sequence (Q15699 118-204 L144V) above, with V27L counted along it
# ALX3 [20] = target: ALX3 (Homo sapiens, UniProt O95076 139-225, N203S)
# ALX3 (Homo sapiens, UniProt O95076 139-225, N203S), sequence (O95076 139-225 N203S): as the sequence (O95076 139-225 N203Q) above, with Q65S counted along it
# HOXB4 (Homo sapiens, UniProt P17483 148-234), sequence (P17483 148-234): as the sequence (P17483 148-234 V174I) above, with I27V counted along it
# SHOX (Homo sapiens, UniProt O15266 103-189), sequence (O15266 103-189): as the sequence (O15266 103-189 R173C) above, with C71R counted along it
# HESX1 (Homo sapiens, UniProt Q9UBX0 95-180), sequence (Q9UBX0 95-180): as the sequence (Q9UBX0 95-180 R109Q) above, with Q15R counted along it
# HESX1 (Homo sapiens, UniProt Q9UBX0 95-180, R165K), sequence (Q9UBX0 95-180 R165K): as the sequence (Q9UBX0 95-180 R109Q) above, with Q15R, R71K counted along it
Sequence,binding signal (HESX1 [1]),binding signal (HOXB4 [2]),binding signal (SHOX [3]),binding signal (HESX1 [4]),binding signal (HOXB4 [5]),binding signal (ALX1 [6]),binding signal (ALX3 [7]),binding signal (SHOX [8]),binding signal (ALX1 [9]),binding signal (ALX3 [10]),binding signal (PROP1 [11]),binding signal (HESX1 [12]),binding signal (PROP1 [13]),binding signal (ALX3 [14]),binding signal (HESX1 [15]),binding signal (ALX3 [16]),binding signal (PROP1 [17]),binding signal (HESX1 [18]),binding signal (ALX1 [19]),binding signal (ALX3 [20])
TTAATTAA,"13.7 upbm affinity estimate (log intensity, higher = more binding, comparable within an allelic series)","13.5 upbm affinity estimate (log intensity, higher = more binding, comparable within an allelic series)","13.3 upbm affinity estimate (log intensity, higher = more binding, comparable within an allelic series)","13.6 upbm affinity estimate (log intensity, higher = more binding, comparable within an allelic series)","14.2 upbm affinity estimate (log intensity, higher = more binding, comparable within an allelic series)","12.3 upbm affinity estimate (log intensity, higher = more binding, comparable within an allelic series)","8.75 upbm affinity estimate (log intensity, higher = more binding, comparable within an allelic series)","11.2 upbm affinity estimate (log intensity, higher = more binding, comparable within an allelic series)","11.9 upbm affinity estimate (log intensity, higher = more binding, comparable within an allelic series)","13 upbm affinity estimate (log intensity, higher = more binding, comparable within an allelic series)","12.3 upbm affinity estimate (log intensity, higher = more binding, comparable within an allelic series)","11.2 upbm affinity estimate (log intensity, higher = more binding, comparable within an allelic series)","12.4 upbm affinity estimate (log intensity, higher = more binding, comparable within an allelic series)","11.7 upbm affinity estimate (log intensity, higher = more binding, comparable within an allelic series)","12.6 upbm affinity estimate (log intensity, higher = more binding, comparable within an allelic series)","11.6 upbm affinity estimate (log intensity, higher = more binding, comparable within an allelic series)","8.42 upbm affinity estimate (log intensity, higher = more binding, comparable within an allelic series)","8.85 upbm affinity estimate (log intensity, higher = more binding, comparable within an allelic series)","12.9 upbm affinity estimate (log intensity, higher = more binding, comparable within an allelic series)","8.98 upbm affinity estimate (log intensity, higher = more binding, comparable within an allelic series)"
GATAATTA,"13.6 upbm affinity estimate (log intensity, higher = more binding, comparable within an allelic series)","13.8 upbm affinity estimate (log intensity, higher = more binding, comparable within an allelic series)","12.6 upbm affinity estimate (log intensity, higher = more binding, comparable within an allelic series)","13.4 upbm affinity estimate (log intensity, higher = more binding, comparable within an allelic series)","14.5 upbm affinity estimate (log intensity, higher = more binding, comparable within an allelic series)","12.3 upbm affinity estimate (log intensity, higher = more binding, comparable within an allelic series)","8.59 upbm affinity estimate (log intensity, higher = more binding, comparable within an allelic series)","10.1 upbm affinity estimate (log intensity, higher = more binding, comparable within an allelic series)","11.8 upbm affinity estimate (log intensity, higher = more binding, comparable within an allelic series)","12.9 upbm affinity estimate (log intensity, higher = more binding, comparable within an allelic series)","12 upbm affinity estimate (log intensity, higher = more binding, comparable within an allelic series)","9.64 upbm affinity estimate (log intensity, higher = more binding, comparable within an allelic series)","12 upbm affinity estimate (log intensity, higher = more binding, comparable within an allelic series)","11.2 upbm affinity estimate (log intensity, higher = more binding, comparable within an allelic series)","11.9 upbm affinity estimate (log intensity, higher = more binding, comparable within an allelic series)","10.8 upbm affinity estimate (log intensity, higher = more binding, comparable within an allelic series)","7.94 upbm affinity estimate (log intensity, higher = more binding, comparable within an allelic series)","8.2 upbm affinity estimate (log intensity, higher = more binding, comparable within an allelic series)","12.8 upbm affinity estimate (log intensity, higher = more binding, comparable within an allelic series)","8.72 upbm affinity estimate (log intensity, higher = more binding, comparable within an allelic series)"
GCTAATTA,"13.8 upbm affinity estimate (log intensity, higher = more binding, comparable within an allelic series)","13.6 upbm affinity estimate (log intensity, higher = more binding, comparable within an allelic series)","13.5 upbm affinity estimate (log intensity, higher = more binding, comparable within an allelic series)","13.6 upbm affinity estimate (log intensity, higher = more binding, comparable within an allelic series)","14.3 upbm affinity estimate (log intensity, higher = more binding, comparable within an allelic series)","12.4 upbm affinity estimate (log intensity, higher = more binding, comparable within an allelic series)","8.53 upbm affinity estimate (log intensity, higher = more binding, comparable within an allelic series)","10.9 upbm affinity estimate (log intensity, higher = more binding, comparable within an allelic series)","12 upbm affinity estimate (log intensity, higher = more binding, comparable within an allelic series)","13 upbm affinity estimate (log intensity, higher = more binding, comparable within an allelic series)","12.1 upbm affinity estimate (log intensity, higher = more binding, comparable within an allelic series)","10.5 upbm affinity estimate (log intensity, higher = more binding, comparable within an allelic series)","12.3 upbm affinity estimate (log intensity, higher = more binding, comparable within an allelic series)","11.4 upbm affinity estimate (log intensity, higher = more binding, comparable within an allelic series)","12.4 upbm affinity estimate (log intensity, higher = more binding, comparable within an allelic series)","11.2 upbm affinity estimate (log intensity, higher = more binding, comparable within an allelic series)","8.03 upbm affinity estimate (log intensity, higher = more binding, comparable within an allelic series)","8.29 upbm affinity estimate (log intensity, higher = more binding, comparable within an allelic series)","13.1 upbm affinity estimate (log intensity, higher = more binding, comparable within an allelic series)","8.71 upbm affinity estimate (log intensity, higher = more binding, comparable within an allelic series)"
GTTAATTA,"13.7 upbm affinity estimate (log intensity, higher = more binding, comparable within an allelic series)","13.5 upbm affinity estimate (log intensity, higher = more binding, comparable within an allelic series)","13.1 upbm affinity estimate (log intensity, higher = more binding, comparable within an allelic series)","13.6 upbm affinity estimate (log intensity, higher = more binding, comparable within an allelic series)","14.3 upbm affinity estimate (log intensity, higher = more binding, comparable within an allelic series)","12.3 upbm affinity estimate (log intensity, higher = more binding, comparable within an allelic series)","8.67 upbm affinity estimate (log intensity, higher = more binding, comparable within an allelic series)","10.7 upbm affinity estimate (log intensity, higher = more binding, comparable within an allelic series)","12 upbm affinity estimate (log intensity, higher = more binding, comparable within an allelic series)","13 upbm affinity estimate (log intensity, higher = more binding, comparable within an allelic series)","12.1 upbm affinity estimate (log intensity, higher = more binding, comparable within an allelic series)","10.5 upbm affinity estimate (log intensity, higher = more binding, comparable within an allelic series)","12.1 upbm affinity estimate (log intensity, higher = more binding, comparable within an allelic series)","11.5 upbm affinity estimate (log intensity, higher = more binding, comparable within an allelic series)","12.3 upbm affinity estimate (log intensity, higher = more binding, comparable within an allelic series)","11.2 upbm affinity estimate (log intensity, higher = more binding, comparable within an allelic series)","8.2 upbm affinity estimate (log intensity, higher = more binding, comparable within an allelic series)","8.41 upbm affinity estimate (log intensity, higher = more binding, comparable within an allelic series)","13 upbm affinity estimate (log intensity, higher = more binding, comparable within an allelic series)","8.84 upbm affinity estimate (log intensity, higher = more binding, comparable within an allelic series)"
